{
  "source": "PubChem BioAssay (NCATS)",
  "note": "Inconclusive results are not listed. A call without a number means that no potency is given here. Calls of active or inactive are those of the source. The call rests on the fitted dose curve; in most records, active means well fitted curve in the direction sought with a large enough effect; inconclusive means small, poorly fitted or top-dose-only effect, or another doubt; inactive means no such curve, though single readings can be large; an effect the other way counts as inactive or inconclusive. Potency means the concentration at half of the fitted maximal effect.",
  "data": [
    {"test_system": "not listed separately", "experiment": "qHTS of pediatric cancer cell lines to identify multiple opportunities for drug repurposing: Confirmatory screen for SK-N-SH cells (AID 1347129);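 further: cells exposed to compound for 48 h before viability read; nearly all actives have a fitted effect of over 60% in size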", "settings": "SK-N-SH neuroblastoma cell viability; series mostly up to 46.1 µM", "in_short": "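Cells (500-1,000/well) rested 5 h, then received compounds for 48 h; metabolically active cells were measured by CellTiter-Glo luminescence. Final concentrations spanned up to 46 µM (MIPE, 11-point) or 0.59 nM-46 µM (NPC, 8-point) in primary screens, 11-point in follow-ups.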", "values": [
      {"molecule": "COCCn1c2c([n+](Cc3cnccn3)c1C)C(=O)c1ccccc1C2=O", "Potency": "0.235 µM (active)"},
      {"molecule": "O=C(C=Cc1cccc(S(=O)(=O)Nc2ccccc2)c1)NO", "Potency": "13.6 µM (active)"},
      {"molecule": "Cc1ccc(C(=O)Nc2ccc(CN3CCN(C)CC3)c(C(F)(F)F)c2)cc1C#Cc1cnc2cccnn12", "Potency": "1.48 µM (active)"},
      {"molecule": "CNC(=O)c1nn(C)c2c1C(C)(C)Cc1cnc(Nc3ccc(N4CCN(C)CC4)cc3)nc1-2", "Potency": "1.18 µM (active)"},
      {"molecule": "NC(=O)c1cccc2cn(-c3ccc([C@@H]4CCCNC4)cc3)nc12", "Potency": "inactive"},
      {"molecule": "Cc1[nH]nc2ccc(-c3cncc(OC[C@@H](N)Cc4ccccc4)c3)cc12", "Potency": "2.15 µM (active)"},
      {"molecule": "CN(c1ncccc1CNc1nc(Nc2ccc3c(c2)CC(=O)N3)ncc1C(F)(F)F)S(C)(=O)=O", "Potency": "3.72 µM (active)"},
      {"molecule": "CC(C)c1cc(C(=O)N2Cc3ccc(CN4CCN(C)CC4)cc3C2)c(O)cc1O", "Potency": "0.469 µM (active)"},
      {"molecule": "COc1cc2c(NC3CCN(C(C)C)CC3)nc(C3CCCCC3)nc2cc1OCCCN1CCCC1", "Potency": "7.43 µM (active)"},
      {"molecule": "O=c1[nH]nc(Sc2ncc([N+](=O)[O-])s2)n1-c1ccc2c(c1)OCCO2", "Potency": "9.35 µM (active)"},
      {"molecule": "Cc1nc(N)ncc1-c1nc(N2CCOCC2)c2sc(C(C)(C)O)cc2n1", "Potency": "1.48 µM (active)"},
      {"molecule": "COc1c(OCCCN2CCOCC2)ccc2c3n(c(=NC(=O)c4cnc(N)nc4)nc12)CCN3", "Potency": "2.04 µM (active)"},
      {"molecule": "Nc1cc(C(F)(F)F)c(-c2cc(N3CCOCC3)nc(N3CCOCC3)n2)cn1", "Potency": "4.69 µM (active)"},
      {"molecule": "COc1ccc(-n2nc(C(N)=O)c3c2C(=O)N(c2ccc(N4CCCCC4=O)cc2)CC3)cc1", "Potency": "inactive"},
      {"molecule": "C=CC(=O)Nc1cc2c(Nc3ccc(F)c(Cl)c3)ncnc2cc1C#CC(C)(C)N1CCN(C)CC1", "Potency": "4.29 µM (active)"},
      {"molecule": "Cc1cn2c(-c3cn[nH]c3)cnc2c(Nc2ccc(C(=O)N3CCNCC3)cc2F)n1", "Potency": "7.43 µM (active)"},
      {"molecule": "O=C(NC1CCNCC1)c1[nH]ncc1NC(=O)c1c(Cl)cccc1Cl", "Potency": "1.05 µM (active)"},
      {"molecule": "CCNC(=O)Nc1ccc2ncc(Nc3ccc(C)cc3)nc2n1", "Potency": "inactive"},
      {"molecule": "CC(C)(C)c1cnc(CSc2cnc(NC(=O)C3CCNCC3)s2)o1", "Potency": "0.935 µM (active)"},
      {"molecule": "C=CC(=O)Nc1cccc(Oc2nc(Nc3ccc(N4CCN(C)CC4)cc3OC)ncc2Cl)c1", "Potency": "18.7 µM (active)"},
      {"molecule": "CC(C)CC(=O)Nc1n[nH]c2c1CN(C(=O)C1CCN(C)CC1)C2(C)C", "Potency": "4.18 µM (active)"},
      {"molecule": "CNC(=O)c1c(F)cccc1Nc1nc(Nc2cc3c(cc2OC)CCN3C(=O)CN(C)C)nc2[nH]ccc12", "Potency": "5.9 µM (active)"},
      {"molecule": "Cc1ccc(-c2ncn(-c3ccc(Nc4nccc(-c5cccc(N6CCOCC6)c5)n4)cc3)n2)cn1", "Potency": "0.303 µM (active)"},
      {"molecule": "CCn1cc(-c2ccnc3[nH]c(-c4cccc(CN(C)C)c4)cc23)c(-c2ccc(NC(=O)N(C)C)cc2)n1", "Potency": "2.96 µM (active)"},
      {"molecule": "Cc1cc(N2CCOCC2)cc2[nH]c(-c3c(NC[C@@H](O)c4cccc(Cl)c4)cc[nH]c3=O)nc12", "Potency": "3.72 µM (active)"},
      {"molecule": "CNC(=O)CN1CCC(Oc2cc3c(Nc4cccc(Cl)c4F)ncnc3cc2OC)CC1", "Potency": "inactive"},
      {"molecule": "O=C(O)c1ccc2cc(-c3ccc(O)c(C45CC6CC(CC(C6)C4)C5)c3)ccc2c1", "Potency": "inactive"},
      {"molecule": "Cc1nc(Nc2n[nH]c3c2CN(C(=O)N[C@H](CN(C)C)c2ccccc2)C3(C)C)c2sccc2n1", "Potency": "inactive"},
      {"molecule": "COc1cccc(-c2ccc(NC(=O)C3=C(C(=O)O)CCC3)c(F)c2)c1", "Potency": "inactive"},
      {"molecule": "COc1ccc(-c2cc3c(C)nc(N)nc3n(C3CCC(OCCO)CC3)c2=O)cn1", "note": "(stereo not drawn)", "Potency": "inactive"},
      {"molecule": "CCn1nnc2c(N3CCOCC3)nc(-c3ccc(NC(=O)Nc4ccc(C(=O)N5CCN(C)CC5)cc4)cc3)nc21", "Potency": "5.9 µM (active)"},
      {"molecule": "C=CCn1c(=O)c2cnc(Nc3ccc(N4CCN(C)CC4)cc3)nc2n1-c1cccc(C(C)(C)O)n1", "Potency": "3.32 µM (active)"},
      {"molecule": "Nc1ccn([C@@H]2O[C@H](CO)[C@H](O)C2(F)F)c(=O)n1", "Potency": "inactive"},
      {"molecule": "CC(C)(C)OC(=O)Nc1ccc(-c2cc(C(=O)NCCCCCCC(=O)NO)no2)cc1", "Potency": "2.35 µM (active)"},
      {"molecule": "Cc1cc(Nc2ncnc3ccc(-c4ccc(CNCCS(C)(=O)=O)o4)cc23)ccc1Oc1ccn2ncnc2c1", "Potency": "20.9 µM (active)"},
      {"molecule": "CN1CC[C@@H](c2c(O)cc(O)c3c(=O)cc(-c4ccccc4Cl)oc23)[C@@H](O)C1", "Potency": "0.418 µM (active)"}
    ]},
    {"test_system": "Zika virus NS2B-NS3 protease", "experiment": "Primary screen GU AMC qHTS for Zika virus inhibitors (AID 1347154); further: nearly all actives have a fitted effect of over 70% in size", "settings": "Zika NS2B-NS3 unlinked protease, AMC fluorogenic substrate; series mostly up to 54.1 µM", "in_short": "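Fluorogenic AMC-substrate cleavage by noncovalent NS2B-NS3 protease complex (25 nM, pH 8.0 Tris buffer with Tween 20) followed for 15 minutes at room temperature (~20% conversion). Percent inhibition from ex340/em450 signal change, fitted by 4-parameter Hill equation.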", "values": [
      {"molecule": "COCCn1c2c([n+](Cc3cnccn3)c1C)C(=O)c1ccccc1C2=O", "Potency": "inactive"},
      {"molecule": "O=C(C=Cc1cccc(S(=O)(=O)Nc2ccccc2)c1)NO", "Potency": "inactive"},
      {"molecule": "Cc1ccc(C(=O)Nc2ccc(CN3CCN(C)CC3)c(C(F)(F)F)c2)cc1C#Cc1cnc2cccnn12", "Potency": "34.1 µM (active)"},
      {"molecule": "CNC(=O)c1nn(C)c2c1C(C)(C)Cc1cnc(Nc3ccc(N4CCN(C)CC4)cc3)nc1-2", "Potency": "inactive"},
      {"molecule": "NC(=O)c1cccc2cn(-c3ccc([C@@H]4CCCNC4)cc3)nc12", "Potency": "24.1 µM (active)"},
      {"molecule": "Nc1ccccc1NC(=O)c1ccc(CNC(=O)OCc2cccnc2)cc1", "Potency": "inactive"},
      {"molecule": "CC(=O)Nc1nc(C)c(-c2ccc(Cl)c(S(=O)(=O)NCCO)c2)s1", "Potency": "inactive"},
      {"molecule": "CN(c1ncccc1CNc1nc(Nc2ccc3c(c2)CC(=O)N3)ncc1C(F)(F)F)S(C)(=O)=O", "Potency": "inactive"},
      {"molecule": "CC(C)c1cc(C(=O)N2Cc3ccc(CN4CCN(C)CC4)cc3C2)c(O)cc1O", "Potency": "inactive"},
      {"molecule": "COc1cc2c(NC3CCN(C(C)C)CC3)nc(C3CCCCC3)nc2cc1OCCCN1CCCC1", "Potency": "inactive"},
      {"molecule": "O=c1[nH]nc(Sc2ncc([N+](=O)[O-])s2)n1-c1ccc2c(c1)OCCO2", "Potency": "inactive"},
      {"molecule": "Cc1nc(N)ncc1-c1nc(N2CCOCC2)c2sc(C(C)(C)O)cc2n1", "Potency": "inactive"},
      {"molecule": "COc1c(OCCCN2CCOCC2)ccc2c3n(c(=NC(=O)c4cnc(N)nc4)nc12)CCN3", "Potency": "inactive"},
      {"molecule": "Nc1cc(C(F)(F)F)c(-c2cc(N3CCOCC3)nc(N3CCOCC3)n2)cn1", "Potency": "inactive"},
      {"molecule": "COc1ccc(-n2nc(C(N)=O)c3c2C(=O)N(c2ccc(N4CCCCC4=O)cc2)CC3)cc1", "Potency": "inactive"},
      {"molecule": "Cc1cn2c(-c3cn[nH]c3)cnc2c(Nc2ccc(C(=O)N3CCNCC3)cc2F)n1", "Potency": "inactive"},
      {"molecule": "O=C(NC1CCNCC1)c1[nH]ncc1NC(=O)c1c(Cl)cccc1Cl", "Potency": "inactive"},
      {"molecule": "CCNC(=O)Nc1ccc2ncc(Nc3ccc(C)cc3)nc2n1", "Potency": "inactive"},
      {"molecule": "CC(C)(C)c1cnc(CSc2cnc(NC(=O)C3CCNCC3)s2)o1", "Potency": "inactive"},
      {"molecule": "C=CC(=O)Nc1cccc(Oc2nc(Nc3ccc(N4CCN(C)CC4)cc3OC)ncc2Cl)c1", "Potency": "inactive"},
      {"molecule": "CC(C)CC(=O)Nc1n[nH]c2c1CN(C(=O)C1CCN(C)CC1)C2(C)C", "Potency": "inactive"},
      {"molecule": "CNC(=O)c1c(F)cccc1Nc1nc(Nc2cc3c(cc2OC)CCN3C(=O)CN(C)C)nc2[nH]ccc12", "Potency": "inactive"},
      {"molecule": "Cc1ccc(-c2ncn(-c3ccc(Nc4nccc(-c5cccc(N6CCOCC6)c5)n4)cc3)n2)cn1", "Potency": "inactive"},
      {"molecule": "Cc1cc(N2CCOCC2)cc2[nH]c(-c3c(NC[C@@H](O)c4cccc(Cl)c4)cc[nH]c3=O)nc12", "Potency": "17.1 µM (active)"},
      {"molecule": "CNC(=O)CN1CCC(Oc2cc3c(Nc4cccc(Cl)c4F)ncnc3cc2OC)CC1", "Potency": "inactive"},
      {"molecule": "Cc1nc(Nc2n[nH]c3c2CN(C(=O)N[C@H](CN(C)C)c2ccccc2)C3(C)C)c2sccc2n1", "Potency": "inactive"},
      {"molecule": "CC(C)(C)c1cc(C(C)(C)C)c(NC(=O)c2c[nH]c3ccccc3c2=O)cc1O", "Potency": "inactive"},
      {"molecule": "COc1cccc(-c2ccc(NC(=O)C3=C(C(=O)O)CCC3)c(F)c2)c1", "Potency": "inactive"},
      {"molecule": "COc1ccc(-c2cc3c(C)nc(N)nc3n(C3CCC(OCCO)CC3)c2=O)cn1", "note": "(stereo not drawn)", "Potency": "inactive"},
      {"molecule": "Nc1ccn([C@@H]2O[C@H](CO)[C@H](O)C2(F)F)c(=O)n1", "Potency": "inactive"},
      {"molecule": "CC(C)(C)OC(=O)Nc1ccc(-c2cc(C(=O)NCCCCCCC(=O)NO)no2)cc1", "Potency": "inactive"},
      {"molecule": "CN1CC[C@@H](c2c(O)cc(O)c3c(=O)cc(-c4ccccc4Cl)oc23)[C@@H](O)C1", "Potency": "inactive"}
    ]}
  ]
}
